Test results: the supplement of paper PMC11732987, “Enantioselective OTUD7B fragment discovery through chemoproteomics screening and high-throughput optimisation” (Communications Chemistry, 2025)

How the values were obtained:
Test in all cases: log2 ratio of Biotin-Ahx-Ub-VS probe labelling (fragment/DMSO); higher = less target engagement (more negative = stronger competition), active = hit call of the paper (q ≤ 0.05, log2 ratio ≤ -1)
Settings in all cases: compound concentration: 200 uM; treatment time: 3 h
ALG13 = molecular target: T1, ALG13 (UniProt Q9NP73)
T1 sequence (whole entry): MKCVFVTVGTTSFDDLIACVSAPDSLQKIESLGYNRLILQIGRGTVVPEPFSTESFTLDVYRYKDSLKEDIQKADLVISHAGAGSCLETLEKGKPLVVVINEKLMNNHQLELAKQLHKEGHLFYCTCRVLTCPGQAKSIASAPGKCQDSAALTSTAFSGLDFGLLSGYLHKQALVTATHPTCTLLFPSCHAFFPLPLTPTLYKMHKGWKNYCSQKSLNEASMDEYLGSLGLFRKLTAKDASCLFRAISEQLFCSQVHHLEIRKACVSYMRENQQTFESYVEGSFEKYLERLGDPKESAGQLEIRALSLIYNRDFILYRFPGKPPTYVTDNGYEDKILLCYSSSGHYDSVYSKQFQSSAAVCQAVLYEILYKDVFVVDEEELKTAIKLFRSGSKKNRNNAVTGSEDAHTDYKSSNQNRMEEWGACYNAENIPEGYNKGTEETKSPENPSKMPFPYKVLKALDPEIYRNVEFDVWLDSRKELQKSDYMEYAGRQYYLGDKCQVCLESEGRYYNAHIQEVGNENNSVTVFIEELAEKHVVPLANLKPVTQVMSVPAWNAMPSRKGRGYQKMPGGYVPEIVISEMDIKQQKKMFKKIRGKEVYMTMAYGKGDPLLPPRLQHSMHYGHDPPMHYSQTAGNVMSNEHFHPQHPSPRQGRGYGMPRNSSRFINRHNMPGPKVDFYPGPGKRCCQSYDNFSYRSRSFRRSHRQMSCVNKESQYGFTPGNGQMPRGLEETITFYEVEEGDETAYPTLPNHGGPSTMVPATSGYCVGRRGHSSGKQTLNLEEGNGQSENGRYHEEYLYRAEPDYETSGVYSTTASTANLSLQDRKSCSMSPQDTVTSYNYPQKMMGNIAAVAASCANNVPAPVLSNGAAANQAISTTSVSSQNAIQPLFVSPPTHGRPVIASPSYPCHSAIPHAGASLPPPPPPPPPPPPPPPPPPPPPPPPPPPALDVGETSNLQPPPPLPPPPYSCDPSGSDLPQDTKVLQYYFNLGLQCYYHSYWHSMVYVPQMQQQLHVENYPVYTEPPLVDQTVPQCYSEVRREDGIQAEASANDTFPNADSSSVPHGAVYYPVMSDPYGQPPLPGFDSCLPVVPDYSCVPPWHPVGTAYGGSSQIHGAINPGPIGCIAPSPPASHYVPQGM
Method in brief: (§1)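 Each value is an average log2 ratio of fragment to vehicle, tested by unpaired t-test. The underlying Spectronaut label-free quantities were global-median-normalised, and only proteins with ≥2 unique peptides were included. Triplicate HEK293T lysate samples (495 µg) were exposed to fragment at 200 µM or vehicle for 3 h, then to Biotin-Ahx-Ub-VS at 0.5 µM final for 1 h, before NeutrAvidin enrichment of labelled DUBs, LysC and trypsin digestion, and diaPASEF LC-MS/MS.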

ATXN3 = ATXN3 (UniProt P54252)
Method in brief: as §1

BAP1 = molecular target: T2, BAP1 (UniProt Q92560)
T2 sequence (whole entry): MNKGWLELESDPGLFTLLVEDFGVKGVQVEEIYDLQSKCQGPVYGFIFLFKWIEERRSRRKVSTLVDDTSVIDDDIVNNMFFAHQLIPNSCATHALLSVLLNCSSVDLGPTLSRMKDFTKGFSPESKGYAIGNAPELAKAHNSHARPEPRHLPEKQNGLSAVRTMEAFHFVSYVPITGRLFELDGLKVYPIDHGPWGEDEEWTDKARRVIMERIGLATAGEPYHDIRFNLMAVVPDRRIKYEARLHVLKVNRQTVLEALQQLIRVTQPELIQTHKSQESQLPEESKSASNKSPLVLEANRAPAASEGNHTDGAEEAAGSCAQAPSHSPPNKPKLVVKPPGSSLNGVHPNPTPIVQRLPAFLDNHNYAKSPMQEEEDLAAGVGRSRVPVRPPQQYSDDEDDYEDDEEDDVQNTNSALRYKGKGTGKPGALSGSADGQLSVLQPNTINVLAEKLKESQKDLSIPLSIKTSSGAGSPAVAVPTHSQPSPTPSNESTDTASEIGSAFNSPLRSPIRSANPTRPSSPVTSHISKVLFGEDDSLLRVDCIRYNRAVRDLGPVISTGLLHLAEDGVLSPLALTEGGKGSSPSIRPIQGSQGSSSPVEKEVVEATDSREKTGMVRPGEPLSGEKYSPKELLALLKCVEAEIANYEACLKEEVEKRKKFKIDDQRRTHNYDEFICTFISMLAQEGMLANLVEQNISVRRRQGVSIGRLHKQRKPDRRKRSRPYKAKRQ
Method in brief: as §1

EIF3F = EIF3F (UniProt O00303)
Method in brief: as §1

EIF3H = EIF3H (UniProt O15372)
Method in brief: as §1

FAM105A = molecular target: T3, FAM105A (UniProt Q9NUU6)
T3 sequence (whole entry): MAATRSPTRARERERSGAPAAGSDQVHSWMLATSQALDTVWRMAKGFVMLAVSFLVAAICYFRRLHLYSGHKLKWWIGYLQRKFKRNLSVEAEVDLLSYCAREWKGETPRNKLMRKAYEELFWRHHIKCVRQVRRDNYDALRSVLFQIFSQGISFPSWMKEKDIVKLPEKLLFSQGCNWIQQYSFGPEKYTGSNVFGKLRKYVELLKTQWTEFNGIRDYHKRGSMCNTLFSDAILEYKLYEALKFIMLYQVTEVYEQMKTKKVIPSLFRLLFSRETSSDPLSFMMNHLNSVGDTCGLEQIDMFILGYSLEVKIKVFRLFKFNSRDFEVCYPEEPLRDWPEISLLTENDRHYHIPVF
Method in brief: as §1

OTUB1 = OTUB1 (UniProt Q96FW1)
Method in brief: as §1

OTUD4 = molecular target: T4, OTUD4 (UniProt Q01804)
T4 sequence (whole entry): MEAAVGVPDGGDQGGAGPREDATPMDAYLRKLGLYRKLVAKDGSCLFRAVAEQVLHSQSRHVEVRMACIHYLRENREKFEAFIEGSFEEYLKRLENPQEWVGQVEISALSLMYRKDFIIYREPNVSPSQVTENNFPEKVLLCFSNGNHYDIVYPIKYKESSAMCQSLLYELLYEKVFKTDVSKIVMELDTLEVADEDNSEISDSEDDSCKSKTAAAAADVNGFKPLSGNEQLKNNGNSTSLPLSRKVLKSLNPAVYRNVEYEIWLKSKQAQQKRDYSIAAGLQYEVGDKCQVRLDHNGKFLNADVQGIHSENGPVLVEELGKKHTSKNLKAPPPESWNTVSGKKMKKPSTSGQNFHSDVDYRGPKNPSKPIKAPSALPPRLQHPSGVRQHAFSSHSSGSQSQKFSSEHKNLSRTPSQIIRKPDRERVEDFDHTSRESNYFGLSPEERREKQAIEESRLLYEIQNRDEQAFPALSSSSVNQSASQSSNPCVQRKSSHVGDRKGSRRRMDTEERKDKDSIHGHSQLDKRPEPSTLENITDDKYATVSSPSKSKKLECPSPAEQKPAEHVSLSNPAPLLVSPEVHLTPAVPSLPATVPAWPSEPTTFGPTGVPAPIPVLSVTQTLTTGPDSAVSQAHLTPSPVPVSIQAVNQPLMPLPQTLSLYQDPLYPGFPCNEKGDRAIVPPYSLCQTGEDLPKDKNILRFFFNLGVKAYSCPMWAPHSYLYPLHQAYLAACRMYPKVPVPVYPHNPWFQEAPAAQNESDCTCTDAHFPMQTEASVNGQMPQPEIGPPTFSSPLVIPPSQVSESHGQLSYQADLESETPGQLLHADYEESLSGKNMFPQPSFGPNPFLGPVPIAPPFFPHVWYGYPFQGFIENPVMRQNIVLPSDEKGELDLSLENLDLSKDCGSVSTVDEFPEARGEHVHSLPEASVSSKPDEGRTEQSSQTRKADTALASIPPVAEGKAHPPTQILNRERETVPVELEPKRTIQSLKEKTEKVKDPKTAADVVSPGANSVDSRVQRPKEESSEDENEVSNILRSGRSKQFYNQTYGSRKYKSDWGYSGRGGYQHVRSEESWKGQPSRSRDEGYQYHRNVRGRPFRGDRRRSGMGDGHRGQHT
Method in brief: as §1

OTUD5 = molecular target: T5, OTUD5 (UniProt Q96G74)
T5 sequence (whole entry): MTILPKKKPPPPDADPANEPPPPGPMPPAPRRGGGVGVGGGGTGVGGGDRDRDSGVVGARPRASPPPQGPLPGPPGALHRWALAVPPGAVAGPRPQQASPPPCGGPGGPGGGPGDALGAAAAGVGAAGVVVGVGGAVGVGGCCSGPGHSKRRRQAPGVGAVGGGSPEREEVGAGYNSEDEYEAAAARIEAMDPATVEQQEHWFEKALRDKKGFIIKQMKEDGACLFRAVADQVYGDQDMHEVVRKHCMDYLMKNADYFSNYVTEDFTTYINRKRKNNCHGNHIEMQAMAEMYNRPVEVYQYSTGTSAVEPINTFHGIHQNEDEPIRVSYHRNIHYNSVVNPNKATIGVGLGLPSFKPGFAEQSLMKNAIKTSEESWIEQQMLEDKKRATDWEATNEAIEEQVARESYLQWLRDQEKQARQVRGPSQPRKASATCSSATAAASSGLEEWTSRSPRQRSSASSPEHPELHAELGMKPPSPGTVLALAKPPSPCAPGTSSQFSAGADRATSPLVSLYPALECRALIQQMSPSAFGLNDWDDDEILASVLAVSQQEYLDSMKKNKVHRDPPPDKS
Method in brief: as §1

Measured: log2 ratio of Biotin-Ahx-Ub-VS probe labelling

Chain of OTUB1 (Q96FW1 whole entry): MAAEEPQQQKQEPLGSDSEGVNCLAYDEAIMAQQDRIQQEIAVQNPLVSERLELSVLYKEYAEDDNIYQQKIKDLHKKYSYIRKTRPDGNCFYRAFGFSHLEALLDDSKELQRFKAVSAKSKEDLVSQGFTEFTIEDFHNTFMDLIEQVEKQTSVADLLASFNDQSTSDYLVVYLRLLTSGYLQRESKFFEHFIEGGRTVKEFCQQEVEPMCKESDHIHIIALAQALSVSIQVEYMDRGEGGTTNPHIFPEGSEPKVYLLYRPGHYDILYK
Chain of ATXN3 (P54252 whole entry): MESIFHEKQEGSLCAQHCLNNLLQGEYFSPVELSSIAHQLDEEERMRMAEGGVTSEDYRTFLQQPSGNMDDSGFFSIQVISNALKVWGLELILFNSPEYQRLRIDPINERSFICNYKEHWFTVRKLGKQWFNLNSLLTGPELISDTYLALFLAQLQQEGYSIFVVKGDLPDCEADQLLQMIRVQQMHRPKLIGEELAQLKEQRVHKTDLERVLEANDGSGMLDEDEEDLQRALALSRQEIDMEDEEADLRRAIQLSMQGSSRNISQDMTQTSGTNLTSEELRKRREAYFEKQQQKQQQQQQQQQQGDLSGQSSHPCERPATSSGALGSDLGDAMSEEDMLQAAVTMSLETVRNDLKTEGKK
Chain of EIF3H (O15372 whole entry): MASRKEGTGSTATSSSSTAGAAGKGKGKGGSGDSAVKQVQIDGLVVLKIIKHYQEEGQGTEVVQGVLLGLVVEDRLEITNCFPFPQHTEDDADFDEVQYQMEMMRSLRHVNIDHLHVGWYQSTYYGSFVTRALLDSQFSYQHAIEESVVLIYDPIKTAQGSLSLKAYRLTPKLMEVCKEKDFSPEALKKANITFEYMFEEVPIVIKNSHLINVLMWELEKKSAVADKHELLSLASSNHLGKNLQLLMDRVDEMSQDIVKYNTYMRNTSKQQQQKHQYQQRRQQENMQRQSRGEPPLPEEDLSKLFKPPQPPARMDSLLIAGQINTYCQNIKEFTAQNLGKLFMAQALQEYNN
Chain of EIF3F (O00303 whole entry): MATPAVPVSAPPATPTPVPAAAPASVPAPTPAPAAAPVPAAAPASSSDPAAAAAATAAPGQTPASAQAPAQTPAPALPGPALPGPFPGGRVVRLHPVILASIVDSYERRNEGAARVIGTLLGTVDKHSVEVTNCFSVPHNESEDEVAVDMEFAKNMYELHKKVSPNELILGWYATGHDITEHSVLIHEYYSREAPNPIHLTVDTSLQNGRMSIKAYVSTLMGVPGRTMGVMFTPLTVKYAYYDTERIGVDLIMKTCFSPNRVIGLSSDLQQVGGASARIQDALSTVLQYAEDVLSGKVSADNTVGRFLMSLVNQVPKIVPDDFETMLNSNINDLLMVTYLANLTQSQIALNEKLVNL

N#Cc1ccc(CNC(=O)CCl)cc1
inactive: ALG13 -0.583 | ATXN3 -0.171 | EIF3F -0.0324 | EIF3H 0.142 | FAM105A -0.00692 | OTUB1 -0.0861 | OTUD4 -0.138 | OTUD5 -0.348
active: BAP1 -3.38
